Assay outcomes as filed in PubChem.
Gal4-VP16 FLuc – VP16 counterscreen qHTS for inhibitors of ROR gamma transcriptional activity | Potency, µM (top dose mostly 53.6 µM), for inactives: at the top dose activity, negative = inhibition, usual class: inhibitors | AID 2546, 2010 | Drosophila S2 Gal4-VP16 UAS-luciferase, luminescence, 20 h | 310,000 tested, 3.5% active;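 also: Gal4-VP16 expression switched on by copper sulfate through the metallothionein promoter; potency is read from the fitted curve at half-maximal effect; nearly all actives have a fitted effect of over 50% in size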
RORgamma inh – qHTS for inhibitors of ROR gamma transcriptional activity | Nuclear receptor ROR-gamma (Mus musculus), P51450 | Drosophila S2 Gal4-RORgamma UAS-luciferase reporter, 20 h | Potency, µM (highest dose often 53.6 µM), without a hit: at the top dose activity change, negative = inhibition, usual class: inhibitors | 310,000 tested, 5.4% active | AID 2551, 2010; also: potency is read from the fitted curve at half-maximal effect; nearly all actives have a fitted effect of over 60% in size
Target sequence (P51450 whole entry, looked up, the tested form may be a part): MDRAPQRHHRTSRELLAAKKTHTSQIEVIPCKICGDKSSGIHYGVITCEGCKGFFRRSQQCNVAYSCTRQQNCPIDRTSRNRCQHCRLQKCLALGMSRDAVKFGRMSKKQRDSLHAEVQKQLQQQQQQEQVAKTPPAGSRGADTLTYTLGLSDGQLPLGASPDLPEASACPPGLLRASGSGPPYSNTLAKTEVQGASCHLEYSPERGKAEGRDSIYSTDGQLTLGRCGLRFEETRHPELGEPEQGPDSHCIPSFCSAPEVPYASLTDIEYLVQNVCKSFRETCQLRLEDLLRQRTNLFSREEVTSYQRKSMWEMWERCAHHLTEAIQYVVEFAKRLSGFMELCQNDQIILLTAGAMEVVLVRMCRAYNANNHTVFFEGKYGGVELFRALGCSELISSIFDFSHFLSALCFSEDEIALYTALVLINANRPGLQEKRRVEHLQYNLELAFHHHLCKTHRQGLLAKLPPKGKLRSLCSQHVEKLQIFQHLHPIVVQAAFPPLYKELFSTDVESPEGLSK
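Read-out: Photinus luciferase luminescence; inhibitors lower reporter signal. Insect Schneider cells with Gal4-ROR gamma fusion under metallothionein promoter, UAS reporter; 700 uM final copper sulfate induction, 20 hr, ambient temperature.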
TSHR antagonist – Antagonists of the Thyroid Stimulating Hormone Receptor: HTS campaign; Thyrotropin receptor (Homo sapiens), P16473; TSHR-expressing cells, TSH-stimulated cAMP HTRF, 2 h; stronger effect = lower value; activity change, negative = inhibition, % at 11.5 µM; 330,000 tested, 0.2% active;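 active = activity change below a set negative limit, meaning inhibition stronger than a set level, cut at about -70% in these data; inconclusive = activity change between two set negative limits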
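Inhibition of cAMP made by TSHR-expressing cells under TSH stimulation (4nM final, EC80; 2 h, 37 deg C) is quantified with a one-step lysis HTRF kit, anti-cAMP cryptate versus cAMP-d2.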
B2AR arrestin – qHTS assay of beta-arrestin-biased ligands of beta2-adrenergic receptor; beta-arrestin recruitment to beta2AR, cell-based reporter; Potency, µM (top dose mostly 46.1 µM), for the others: top-dose activation, most hits filed as activators; 330,000 tested, 0.02% active;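 also: potency is read from the fitted curve at half-maximal effect; 0% = DMSO controls and full agonism = EC100 isoproterenol or metaproterenol; nearly all actives have a fitted effect of over 65% in size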
ELG1 repair inh – qHTS screen for small molecules that inhibit ELG1-dependent DNA repair in human embryonic kidney (HEK293T) cells expressing luciferase-tagged ELG1 | HEK293T ELG1-luciferase reporter, luminescence, 16 h; DNA damage induced by 5-fluorouridine | Potency, µM (top dose mostly 46.1 µM), without a hit: top-dose activity change, negative = inhibition, usual class: inhibitors | AID 504467, 2011 | 330,000 tested, 2.3% active; also: potency is read from the fitted curve at half-maximal effect; nearly all actives have a fitted effect of over 55% in size
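Step one: seed 2,000 cells per well. Step two: pin-transfer compound or DMSO alongside 5-fluorouridine. Step three: incubate 16 hr, 37 °C, 5% CO2. Step four: add ONE-Glo, wait 30 min, read luminescence.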
Numbers without * were called inactive; ? = inconclusive; · = no result given; [ ] = remark or other dose. Only some compounds are listed: those with a hit (about 7.5% of all), similar ones and a draw of the others. Unless noted, calls follow the shape of the dose curve; as a rule, active = well fitted curve in the direction sought with a large enough effect; inconclusive = small, poorly fitted or top-dose-only effect, or another doubt; inactive = no such curve, though single readings can be large; an effect the other way counts as inactive or inconclusive. Unless noted, % is scaled to controls: 0 for no effect and ±100 for the full control effect.

SMILES | Gal4-VP16 FLuc | RORgamma inh | TSHR antagonist | B2AR arrestin | ELG1 repair inh
O=C(Nc1nnc(-c2ccco2)o1)C1CC1 | ? | 10µM* | -6 | 0% | 6%
O=C1CSC(c2cn(-c3ccccc3)nc2-c2ccccc2)N1Cc1ccco1 (centres undefined) | ? | -67% | 7 | 0% | 18µM*
CC1Oc2ccccc2C=C1/C=N/NC(=O)c1ccccc1O (centres undefined) | ? | ? | 4 | 0% | -8%
C(=N\Nc1nncc2ccccc12)/c1ccccn1 | 3.5µM* | 1.4µM* | -15 | 0% | ?
O=C(/C=C/c1ccc([N+](=O)[O-])cc1)NCc1cccnc1 | 20% | 19% | 2 | -1% | 9%
CCCCn1c(C23CC4CC(CC(C4)C2)C3)n[nH]c1=S | 3.2µM* | 2.8µM* | -29 | 0% | 0%
O=C(/C(=C/c1ccc(Cl)cc1)c1nc2ccccc2[nH]1)c1cccs1 | ? | 3.2µM* | 16 | -1% | 7.3µM*
CC(/C=N/n1c(COc2ccccc2)n[nH]c1=S)=C\c1ccco1 | -19% | 7.1µM* | -14 | 0% | -18%
COc1ccc(/C=C2\NC(=S)N(CC3CCCO3)C2=O)c(OC)c1C (centres undefined) | ? | ? | -23 | -1% | ?
COc1ccccc1-c1cc(C(=O)N2CCc3ccccc3C2)c2ccccc2n1 | 6% | ? | -3 | 0% | 13µM*
CCc1ccc(N2CN(CCc3ccccc3)CNC2=S)cc1 | 6.3µM* | 1.3µM* | -4 | 0% | 0%
COc1ccc(CCn2c(N)c(C#N)c3nc4ccccc4nc32)cc1OC | 12% | 41% | -5 | 0% | 23µM*
COc1ccc(-c2[nH]ncc2/C=C(/C#N)C(=O)NC2CCCCCC2)cc1 | ? | 1% | -16 | 0% | 18µM*
COc1ccc(S(=O)(=O)NN(C)c2ncc(C(F)(F)F)cc2Cl)cc1 | ? | 4µM* | 1 | 1% | 19%
O=C(O)[C@@H]1[C@@H]2C[C@H]3c4[nH]c5ccccc5c4CCN3C[C@@H]2CC[C@@H]1O | 8%[17 µM] | -32%[16.9 µM] | · | · | ·
COc1cc2c(cc1OC)C1O[C@](CCCCN3C(=O)c4ccccc4C3=O)(C2)Oc2c1c(=O)oc1ccc(F)cc21 | 0%[10 µM] | -7%[10 µM] | · | 0%[9.22 µM] | ·
COc1cccc([C@@H]2Oc3ccc(OC)cc3C[C@H]2OC(=O)Nc2cc(OC)c(OC)c(OC)c2)c1 | 2% | -3% | · | · | ·
O=S(=O)(O)c1cccc2c(N=Nc3ccc(O)c4ncccc34)cccc12 | -16% | ? | -5 | 0% | -11%
CCCn1nc(C(=O)Nc2ccc3nc(N4CCOCC4)sc3c2)ccc1=O | · | · | -32 | 0% | 16µM*
CCn1ccnc1CN(C)Cc1nc(-c2ccccc2)no1 | ? | ? | 23 | 0% | ?
Cc1ccc(NNC(=O)c2ccno2)c(C)c1 | -7% | -16% | -5 | 3% | 13µM*
COC(=O)c1c(C(=O)c2ccc(Br)cc2)n(C)c2ccccc12 | · | · | 17 | 0% | 9%
Cc1ccc(-c2cc(C(=O)NC3=NCCS3)c3ccccc3n2)cc1C | 11µM* | 10µM* | -5 | -1% | ?
CC(=O)NNC(=S)Nc1cc(S(=O)(=O)N(C)C)ccc1C | 2% | -8% | 5 | 0% | -5%
S=C1SCN(Cc2cccnc2)CN1Cc1ccccc1 | 6.3µM* | 3.2µM* | 19 | 0% | 0%
SMILES | Gal4-VP16 FLuc | RORgamma inh | TSHR antagonist | B2AR arrestin | ELG1 repair inh
CC(C)C[C@H](NC(=O)[C@H](Cc1ccccc1)NC(=O)CNC(=O)CNC(=O)[C@@H](N)Cc1ccc(O)cc1)C(=O)N[C@@H](CCCN=C(N)N)C(=O)N[C@@H](CCCN=C(N)N)C(=O)N[C@@H](CCC(N)=O)C(=O)N[C@@H](Cc1ccccc1)C(=O)N[C@@H](CCCCN)C(=O)N[C@H](C(=O)N[C@H](C(=O)N[C@H](C(=O)O)[C@@H](C)O)C(C)C)C(C)C | 2% | 10% | · | · | ·
COc1ccc(C(=O)Oc2ccc(/C=N/NC(=O)c3ccccc3OC)cc2[N+](=O)[O-])cc1 | -1% | ? | 0 | 0% | 6%
COc1ccc(/C=C/C(=O)N2CCN(c3ccccn3)CC2)cc1 | -12% | -16% | -5 | 1% | ?
Fc1cccc(Nc2ncnc3c2cnn3-c2ccccc2)c1 | 12% | ? | -16 | 0% | ?
COc1ccc(OC2C(O)COC2/C=C/C#Cc2ccccc2)cc1 (centres undefined) | 21%[10 µM] | 4%[10 µM] | · | · | ·
Cc1cc(/C=N/Nc2nc(N)ncc2[N+](=O)[O-])c(C)n1-c1ccccc1F | 7.1µM* | 1.6µM* | -4 | 0% | ?
CCOC(=O)CS(=O)(=O)c1nc(-c2ccc(F)cc2)cc(C(F)(F)F)n1 | 5µM* | 5.6µM* | -39 | 0% | ?
O=C(Cc1ccccc1)Nc1ccc(CN2CCOCC2)cc1 | ? | -30% | 12 | 0% | ?
